# The supplement of paper PMC11555231
# Target: PADI4, Q9UM07
# Test: log2 enrichment score relative to parent PADI4_3 peptide (binding to PADI4); higher = tighter binding than parent
# Conditions: CaCl2: 10 mM
# Description: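 Deep mutational scan of the cyclic peptide PADI4_3 (ClAc-D-Tyr1 initiator, thioether-cyclised to Cys12, C-terminal Gly plus HA tag, mRNA-displayed). Positions 2-11 were each randomised by NNK codons; Met was reprogrammed as N-methyl-alanine (MeA). One round of equilibrium panning against bead-immobilised human PADI4 (100 nM, 10 mM CaCl2, RT). Log2 enrichment (bound/input frequency) relative to the parent sequence (0 = parent), mean of three independent selections.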
# Chain of PADI4, Q9UM07 (Q9UM07 whole entry): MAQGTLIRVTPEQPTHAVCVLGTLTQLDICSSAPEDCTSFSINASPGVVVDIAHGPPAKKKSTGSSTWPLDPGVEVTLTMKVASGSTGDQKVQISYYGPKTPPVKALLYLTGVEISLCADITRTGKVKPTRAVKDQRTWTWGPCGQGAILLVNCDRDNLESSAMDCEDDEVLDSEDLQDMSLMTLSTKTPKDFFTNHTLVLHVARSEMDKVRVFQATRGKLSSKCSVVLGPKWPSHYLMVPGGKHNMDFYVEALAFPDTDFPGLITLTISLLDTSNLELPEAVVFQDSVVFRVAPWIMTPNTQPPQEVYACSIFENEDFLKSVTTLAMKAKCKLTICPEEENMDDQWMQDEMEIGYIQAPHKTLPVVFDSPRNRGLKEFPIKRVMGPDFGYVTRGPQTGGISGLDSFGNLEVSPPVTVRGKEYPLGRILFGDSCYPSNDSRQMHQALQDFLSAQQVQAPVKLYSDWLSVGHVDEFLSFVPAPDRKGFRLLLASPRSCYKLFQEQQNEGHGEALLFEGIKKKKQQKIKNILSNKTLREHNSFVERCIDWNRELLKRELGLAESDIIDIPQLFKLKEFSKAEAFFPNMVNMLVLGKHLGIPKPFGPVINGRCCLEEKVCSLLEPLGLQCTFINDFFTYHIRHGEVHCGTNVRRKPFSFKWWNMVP
binder,measurement,value
YRDHVYRHPKYCG [PADI4_3_H5V H5V],log2 enrichment score,-3
YRFHHYRHPKYCG [PADI4_3_D3F D3F],log2 enrichment score,-4.36
YRDHHYRWPKYCG [PADI4_3_H8W H8W],log2 enrichment score,-3.81
YRDHHWRHPKYCG [PADI4_3_Y6W Y6W],log2 enrichment score,-2.2
YRDLHYRHPKYCG [PADI4_3_H4L H4L],log2 enrichment score,-1.52
YRDHHPRHPKYCG [PADI4_3_Y6P Y6P],log2 enrichment score,-2.49
YRDPHYRHPKYCG [PADI4_3_H4P H4P],log2 enrichment score,-2.66
YRDVHYRHPKYCG [PADI4_3_H4V H4V],log2 enrichment score,-2.6
YRDHHYRHPPYCG [PADI4_3_K10P K10P],log2 enrichment score,-3.67
YRDHHYRHPKYCG [PADI4_3_H8H H8H],log2 enrichment score,0
YWDHHYRHPKYCG [PADI4_3_R2W R2W],log2 enrichment score,-2.67
YRYHHYRHPKYCG [PADI4_3_D3Y D3Y],log2 enrichment score,-3.73
YRDHHYWHPKYCG [PADI4_3_R7W R7W],log2 enrichment score,1.07
YRDHHYRHHKYCG [PADI4_3_P9H P9H],log2 enrichment score,-2.06
YRDHHHRHPKYCG [PADI4_3_Y6H Y6H],log2 enrichment score,0.321
YRDHHYRHFKYCG [PADI4_3_P9F P9F],log2 enrichment score,-2.05
YRDWHYRHPKYCG [PADI4_3_H4W H4W],log2 enrichment score,-3.44
YHDHHYRHPKYCG [PADI4_3_R2H R2H],log2 enrichment score,-2.21
YRDHHYRHPWYCG [PADI4_3_K10W K10W],log2 enrichment score,-0.93
YRDHHYRHPKFCG [PADI4_3_Y11F Y11F],log2 enrichment score,-2.66
YRDHHYRHPKYCG [PADI4_3_P9P P9P],log2 enrichment score,0
YRDHHYRHYKYCG [PADI4_3_P9Y P9Y],log2 enrichment score,-2
YRDHHYRHPYYCG [PADI4_3_K10Y K10Y],log2 enrichment score,-0.51
YRDHHYYHPKYCG [PADI4_3_R7Y R7Y],log2 enrichment score,-0.78
YRDFHYRHPKYCG [PADI4_3_H4F H4F],log2 enrichment score,-3.79
YRDHHYRFPKYCG [PADI4_3_H8F H8F],log2 enrichment score,-3.69
YRDHHYRHWKYCG [PADI4_3_P9W P9W],log2 enrichment score,-2
YRDHHYRHPKYCG [PADI4_3_Y11Y Y11Y],log2 enrichment score,0
YRDHHYRHPKYCG [PADI4_3_Y6Y Y6Y],log2 enrichment score,0
YRDHHYHHPKYCG [PADI4_3_R7H R7H],log2 enrichment score,-1.29
YRDHHYRHPKWCG [PADI4_3_Y11W Y11W],log2 enrichment score,-2.51
YRDHHYRHPHYCG [PADI4_3_K10H K10H],log2 enrichment score,-1
YRDHHYRHPVYCG [PADI4_3_K10V K10V],log2 enrichment score,2.58
YRDHHYRHPKYCG [PADI4_3_H5H H5H],log2 enrichment score,0
YRDHHYRHVKYCG [PADI4_3_P9V P9V],log2 enrichment score,-1.8
YRDHHYPHPKYCG [PADI4_3_R7P R7P],log2 enrichment score,-4.46
YRDHHYFHPKYCG [PADI4_3_R7F R7F],log2 enrichment score,-0.962
YRWHHYRHPKYCG [PADI4_3_D3W D3W],log2 enrichment score,-3.57
YRDHHFRHPKYCG [PADI4_3_Y6F Y6F],log2 enrichment score,-0.749
YRDHHYRVPKYCG [PADI4_3_H8V H8V],log2 enrichment score,-3.3
YRDHHVRHPKYCG [PADI4_3_Y6V Y6V],log2 enrichment score,-2.3
YRDHHYRHPKPCG [PADI4_3_Y11P Y11P],log2 enrichment score,-4.34
YRDYHYRHPKYCG [PADI4_3_H4Y H4Y],log2 enrichment score,-3.97
YRPHHYRHPKYCG [PADI4_3_D3P D3P],log2 enrichment score,-2.96
YRDHFYRHPKYCG [PADI4_3_H5F H5F],log2 enrichment score,-4.31
YPDHHYRHPKYCG [PADI4_3_R2P R2P],log2 enrichment score,-2.67
YRDHWYRHPKYCG [PADI4_3_H5W H5W],log2 enrichment score,-4.12
YRDHHYRYPKYCG [PADI4_3_H8Y H8Y],log2 enrichment score,-3.56
YVDHHYRHPKYCG [PADI4_3_R2V R2V],log2 enrichment score,-1.2
YRVHHYRHPKYCG [PADI4_3_D3V D3V],log2 enrichment score,-3.7
YFDHHYRHPKYCG [PADI4_3_R2F R2F],log2 enrichment score,-2.57
YRDHHYRHPFYCG [PADI4_3_K10F K10F],log2 enrichment score,-0.468
YRDHHYRPPKYCG [PADI4_3_H8P H8P],log2 enrichment score,-4.28
YRDHYYRHPKYCG [PADI4_3_H5Y H5Y],log2 enrichment score,-4.14
YRDHHYVHPKYCG [PADI4_3_R7V R7V],log2 enrichment score,-1.6
YYDHHYRHPKYCG [PADI4_3_R2Y R2Y],log2 enrichment score,-2.62
YRDHHYRHPKHCG [PADI4_3_Y11H Y11H],log2 enrichment score,-2.81
YRDHPYRHPKYCG [PADI4_3_H5P H5P],log2 enrichment score,-3.95
YRDHHYRHPKVCG [PADI4_3_Y11V Y11V],log2 enrichment score,-4.2
